From the supplement of paper PMC6555819

Tests used:
Assay in all cases: PBM binding z-score (relative to random genomic background probes); higher = stronger binding; sequences stand for … in GC…GCGATTGACAGCGTAGAATGAAGG
[1] = test system: FXR:RXRa (NR concentration 270 nM, RXRa partner concentration 90 nM)
Procedure, shortened: (§1)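 Custom Agilent 4×180K protein-binding microarrays carried double-stranded probes, each with a 34-nt variable region. These regions held direct-repeat seeds, single-nucleotide variants, half-site ablations and random human genomic background sequences. Ligand-free nuclear receptor dimers were incubated on the arrays for 1 h, antibodies against each partner (one per run) detected binding, and scanned fluorescence was regression-normalized. Binding z-scores take the random background probes as reference.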

[2] = test system: LXRa:RXRa (NR concentration 270 nM, RXRa partner concentration 90 nM)
Procedure, shortened: as §1

[3] = test system: LXRa homodimer (NR concentration 270 nM)
Procedure, shortened: as §1

[4] = test system: LXRb:RXRa (NR concentration 270 nM, RXRa partner concentration 90 nM)
Procedure, shortened: as §1

[5] = test system: LXRb homodimer (NR concentration 270 nM)
Procedure, shortened: as §1

[6] = test system: PPARa:RXRa (NR concentration 270 nM, RXRa partner concentration 90 nM)
Procedure, shortened: as §1

[7] = test system: PPARg:RXRa (NR concentration 180 nM, RXRa partner concentration 90 nM)
Procedure, shortened: as §1

[8] = test system: PPARg:RXRa 270nM:90nM, anti-RXR (NR concentration 270 nM, RXRa partner concentration 90 nM)
Procedure, shortened: as §1

[9] = test system: PPARg:RXRa 30nM:10nM, anti-RXR (NR concentration 30 nM, RXRa partner concentration 10 nM)
Procedure, shortened: as §1

[10] = test system: PPARg:RXRa 90nM:30nM, anti-RXR (NR concentration 90 nM, RXRa partner concentration 30 nM)
Procedure, shortened: as §1

Sequence	PBM binding z-score [1]	PBM binding z-score [2]	PBM binding z-score [3]	PBM binding z-score [4]	PBM binding z-score [5]	PBM binding z-score [6]	PBM binding z-score [7]	PBM binding z-score [8]	PBM binding z-score [9]	PBM binding z-score [10]
TAGCCTAGGTCATTGGGCCAGTTTAGTACGCATC	4.25	3.21	0.757	2.35	0.194	3.88	3.49	3.27	0.719	2.06
ACTAGCAGGCCATGTTTGGGTCACTCAAACAAAG	0.27	-0.058	-0.283	0.735	-0.846	1.31	0.145	0.304	-0.51	-0.31
CAGCCTAGGTCAGGACCAGTATAGGAGGAACGTT	1.48	0.848	-0.0859	0.663	-0.972	1.94	0.905	0.922	-0.12	0.355
CCTGATAGGTCAATGGTCAGCTAAAGCAGCTCGC	5.01	3.98	0.776	2.92	0.415	4.48	4.56	4.96	2.53	4.35
CCTATTAGTTGACCATACGGGCAACCGAAGCTCG	0.382	0.294	0.419	0.323	0.519	-0.224	0.305	-0.0431	-0.298	-0.186
GATACAGGGTCAGCTAGAGGCCTGAGTATGGAAA	4.07	2.14	-0.546	1.75	-0.639	4.25	3.02	2.86	0.545	1.56
ACTAGCAGGCCAGGGGTCACTCAAGATTAGTCCG	4.12	3.93	0.488	4.47	0.258	5.04	6.84	6.37	4.58	6.76
CCTAGTTGCTCAGGAGGTCACACACCGGATATGA	3.45	3.66	2.47	3.74	0.953	4.23	1.96	2.65	0.83	1.79
TCTGCCAGGTCAACGATGGTCAGCTAATCTGCTA	4.25	3.33	0.136	2.23	0.15	3.46	2.13	2.8	1.53	2.04
CGAACTAGATCATCCAGGACAGTGAATACATTGA	0.155	-0.152	0.195	-0.18	0.286	-0.169	0.554	-0.19	0.138	-0.219
GCTTGTAGATCTAGGTTAAGAAAGACTAAGCTAA	-0.373	-0.228	-0.5	-0.166	-0.791	1.14	0.547	0.539	0.267	0.418
TCTATAAGTTGATTAGGGCAACCGAAACAGCGGA	0.561	0.285	0.0111	0.135	-0.0997	1.13	0.429	2.02	3.59	2.83
TGTCAAAGTTCAAACGTAACGTAAGTATCCACAC	7.01	6.81	5.78	4.82	3	5.43	8.29	7.51	5.26	7.39
GCTAGTTGGGCAGTAAAAGGTCACACACCGGTCG	3.19	4.3	4.34	3.64	0.418	4.28	2.12	3.8	1.65	3.19
TCTAGTTGGTCACGGAGGTCACGCACGACGGGTA	3.96	4.14	2.94	3.75	0.74	4.54	4.03	4.7	3.7	4.38
CGTCAAAGTTCAACTAAGGTAAAGTAAAGCACGC	6.88	6.38	3.13	4.16	2.1	5.3	4.8	5.57	2.59	4.36
CCTATTAGTTGACCATATGGGCAACCGAAGCTCG	0.27	0.454	0.368	0.353	0.853	-0.034	0.453	0.317	-0.521	-0.00655
ACAACGAGGGCAATGAGTTGATAGCACGGGTGGC	0.234	0.0424	-0.326	-0.109	-0.343	0.835	1.33	0.403	-0.00945	0.211
GGAACGAGGGCATTGGAGTTGATAGCATGGCGAT	0.624	1.25	-0.304	-0.0971	-0.75	1.36	0.831	0.611	-0.313	-0.0775

Sequence	PBM binding z-score [1]	PBM binding z-score [2]	PBM binding z-score [3]	PBM binding z-score [4]	PBM binding z-score [5]	PBM binding z-score [6]	PBM binding z-score [7]	PBM binding z-score [8]	PBM binding z-score [9]	PBM binding z-score [10]
TCTATTAGTTGAAGGGCAAGCGACGAGTCCGTTT	0.609	1.02	0.0576	0.863	0.193	1.04	0.0198	2.29	3.57	2.98
AGTCAAAGTTCAGGACGAGGTATCGTAAAGCACG	3.59	3.83	1.22	1.59	-0.0231	2.98	3.89	4.58	1.74	3.93
GCTCGGAGGACAAGGTTAGAGCTTTGTCCGTAGA	-0.181	-0.186	-1.07	-0.329	-0.89	0.169	-0.843	0.0367	-1.07	-0.395
CGTCCAAGGTCATAGGATGTCAGTGAAGACAGAT	7.4	5.86	1.1	4.02	0.568	5.6	4.69	5.42	1.9	3.95
TCACATAGGTAAACAGGTGAAAGTCCGTAAGTTA	0.14	0.698	0.285	0.803	-0.368	2.06	1.27	2.75	3.62	3.11
GATTGTAGATCAAGGTTAAGAAAGACTAAGCTAA	-0.0604	0.349	-0.364	0.458	-0.63	1.72	1.47	2.51	0.605	2.28
TCGAGTAGGTTACCAATCGGGCATTCAGCTTTCT	-0.222	0.961	-0.836	-0.125	-1.27	0.717	-0.0284	1.08	1.26	1.27
CTACCAAGGTGAACTAGGTCGTTGATTACTATTC	1.2	1	0.238	1.61	-0.516	2.59	1.12	1.6	0.168	1.05
CCGACTGGGGCAAAGGTTAACATACTCAGTACGA	2.41	2.19	0.28	2.96	-0.551	6.17	11.3	9.21	9.81	10.1
ATCGAAAGGTCGTGAGGTGAGAATACAGAAAGGC	5.69	4.09	0.3	3.37	0.293	5.61	4.61	4.58	1.99	3.09
CCTTACGGTTCACTCCAGGTTATAGCATCGGAGT	2.82	6.46	2.54	3.58	0.998	2.21	0.562	0.77	0.224	0.483
ATCTCCAGGTAAGACTCAGTTCAGTGAAGAACGC	0.579	0.595	0.65	0.641	0.696	0.265	0.0991	0.41	0.426	0.596
CCTACTGGGCCAACGGTCATTGATTCCAATGCTC	0.0438	-0.079	0.674	-0.198	-0.607	2.53	5.23	6.24	4.4	5.61
ATACCAAGGTGATCGTGCGGTCGTTGATACTAAC	0.823	0.293	0.286	-0.0591	-0.308	0.0191	0.122	0.0521	-0.564	-0.232
GCTAGCAGGCCATTTGGGGCACTCAATGACGGGC	-0.254	-0.719	-0.424	-0.753	-0.89	-0.000395	0.377	-0.278	-0.304	-0.0904
CCTAGCAGGCCAATCTGGGTCACTCACGGCTTGA	0.571	1.17	-0.195	0.493	-0.78	2.81	1.85	1.92	-0.256	1.18
CCTACTGGGCCAGTCAGAGGTCATTGATCATATG	2.43	3.71	5.39	3.58	-0.105	3.66	2.18	3.32	0.876	2.2
TAGCCTAGGTCAGATTGGGCCAGTATACGCTATA	2.65	1.25	-0.472	0.995	-0.0361	1.43	0.564	0.735	-0.437	-0.114
CCTAGCAGGCCAGGGCCACTCAAGCATTTCGCTT	-0.787	-0.944	-0.625	-1.04	-1.61	-0.638	-0.367	-1.16	-1.24	-1.48
